Results reported in the supplement of paper PMC11732987, “Enantioselective OTUD7B fragment discovery through chemoproteomics screening and high-throughput optimisation” (Communications Chemistry, 2025).

How the values were obtained:
Test in all cases: log2 ratio of Biotin-Ahx-Ub-VS probe labelling (fragment/DMSO); higher = less target engagement (more negative = stronger competition), active = hit call of the paper (q ≤ 0.05, log2 ratio ≤ -1)
Conditions in all cases: compound concentration: 200 uM; treatment time: 3 h
USP34 = USP34 (UniProt Q70CQ2)
Sequence of USP34 (Q70CQ2 whole entry, the tested form may be a part): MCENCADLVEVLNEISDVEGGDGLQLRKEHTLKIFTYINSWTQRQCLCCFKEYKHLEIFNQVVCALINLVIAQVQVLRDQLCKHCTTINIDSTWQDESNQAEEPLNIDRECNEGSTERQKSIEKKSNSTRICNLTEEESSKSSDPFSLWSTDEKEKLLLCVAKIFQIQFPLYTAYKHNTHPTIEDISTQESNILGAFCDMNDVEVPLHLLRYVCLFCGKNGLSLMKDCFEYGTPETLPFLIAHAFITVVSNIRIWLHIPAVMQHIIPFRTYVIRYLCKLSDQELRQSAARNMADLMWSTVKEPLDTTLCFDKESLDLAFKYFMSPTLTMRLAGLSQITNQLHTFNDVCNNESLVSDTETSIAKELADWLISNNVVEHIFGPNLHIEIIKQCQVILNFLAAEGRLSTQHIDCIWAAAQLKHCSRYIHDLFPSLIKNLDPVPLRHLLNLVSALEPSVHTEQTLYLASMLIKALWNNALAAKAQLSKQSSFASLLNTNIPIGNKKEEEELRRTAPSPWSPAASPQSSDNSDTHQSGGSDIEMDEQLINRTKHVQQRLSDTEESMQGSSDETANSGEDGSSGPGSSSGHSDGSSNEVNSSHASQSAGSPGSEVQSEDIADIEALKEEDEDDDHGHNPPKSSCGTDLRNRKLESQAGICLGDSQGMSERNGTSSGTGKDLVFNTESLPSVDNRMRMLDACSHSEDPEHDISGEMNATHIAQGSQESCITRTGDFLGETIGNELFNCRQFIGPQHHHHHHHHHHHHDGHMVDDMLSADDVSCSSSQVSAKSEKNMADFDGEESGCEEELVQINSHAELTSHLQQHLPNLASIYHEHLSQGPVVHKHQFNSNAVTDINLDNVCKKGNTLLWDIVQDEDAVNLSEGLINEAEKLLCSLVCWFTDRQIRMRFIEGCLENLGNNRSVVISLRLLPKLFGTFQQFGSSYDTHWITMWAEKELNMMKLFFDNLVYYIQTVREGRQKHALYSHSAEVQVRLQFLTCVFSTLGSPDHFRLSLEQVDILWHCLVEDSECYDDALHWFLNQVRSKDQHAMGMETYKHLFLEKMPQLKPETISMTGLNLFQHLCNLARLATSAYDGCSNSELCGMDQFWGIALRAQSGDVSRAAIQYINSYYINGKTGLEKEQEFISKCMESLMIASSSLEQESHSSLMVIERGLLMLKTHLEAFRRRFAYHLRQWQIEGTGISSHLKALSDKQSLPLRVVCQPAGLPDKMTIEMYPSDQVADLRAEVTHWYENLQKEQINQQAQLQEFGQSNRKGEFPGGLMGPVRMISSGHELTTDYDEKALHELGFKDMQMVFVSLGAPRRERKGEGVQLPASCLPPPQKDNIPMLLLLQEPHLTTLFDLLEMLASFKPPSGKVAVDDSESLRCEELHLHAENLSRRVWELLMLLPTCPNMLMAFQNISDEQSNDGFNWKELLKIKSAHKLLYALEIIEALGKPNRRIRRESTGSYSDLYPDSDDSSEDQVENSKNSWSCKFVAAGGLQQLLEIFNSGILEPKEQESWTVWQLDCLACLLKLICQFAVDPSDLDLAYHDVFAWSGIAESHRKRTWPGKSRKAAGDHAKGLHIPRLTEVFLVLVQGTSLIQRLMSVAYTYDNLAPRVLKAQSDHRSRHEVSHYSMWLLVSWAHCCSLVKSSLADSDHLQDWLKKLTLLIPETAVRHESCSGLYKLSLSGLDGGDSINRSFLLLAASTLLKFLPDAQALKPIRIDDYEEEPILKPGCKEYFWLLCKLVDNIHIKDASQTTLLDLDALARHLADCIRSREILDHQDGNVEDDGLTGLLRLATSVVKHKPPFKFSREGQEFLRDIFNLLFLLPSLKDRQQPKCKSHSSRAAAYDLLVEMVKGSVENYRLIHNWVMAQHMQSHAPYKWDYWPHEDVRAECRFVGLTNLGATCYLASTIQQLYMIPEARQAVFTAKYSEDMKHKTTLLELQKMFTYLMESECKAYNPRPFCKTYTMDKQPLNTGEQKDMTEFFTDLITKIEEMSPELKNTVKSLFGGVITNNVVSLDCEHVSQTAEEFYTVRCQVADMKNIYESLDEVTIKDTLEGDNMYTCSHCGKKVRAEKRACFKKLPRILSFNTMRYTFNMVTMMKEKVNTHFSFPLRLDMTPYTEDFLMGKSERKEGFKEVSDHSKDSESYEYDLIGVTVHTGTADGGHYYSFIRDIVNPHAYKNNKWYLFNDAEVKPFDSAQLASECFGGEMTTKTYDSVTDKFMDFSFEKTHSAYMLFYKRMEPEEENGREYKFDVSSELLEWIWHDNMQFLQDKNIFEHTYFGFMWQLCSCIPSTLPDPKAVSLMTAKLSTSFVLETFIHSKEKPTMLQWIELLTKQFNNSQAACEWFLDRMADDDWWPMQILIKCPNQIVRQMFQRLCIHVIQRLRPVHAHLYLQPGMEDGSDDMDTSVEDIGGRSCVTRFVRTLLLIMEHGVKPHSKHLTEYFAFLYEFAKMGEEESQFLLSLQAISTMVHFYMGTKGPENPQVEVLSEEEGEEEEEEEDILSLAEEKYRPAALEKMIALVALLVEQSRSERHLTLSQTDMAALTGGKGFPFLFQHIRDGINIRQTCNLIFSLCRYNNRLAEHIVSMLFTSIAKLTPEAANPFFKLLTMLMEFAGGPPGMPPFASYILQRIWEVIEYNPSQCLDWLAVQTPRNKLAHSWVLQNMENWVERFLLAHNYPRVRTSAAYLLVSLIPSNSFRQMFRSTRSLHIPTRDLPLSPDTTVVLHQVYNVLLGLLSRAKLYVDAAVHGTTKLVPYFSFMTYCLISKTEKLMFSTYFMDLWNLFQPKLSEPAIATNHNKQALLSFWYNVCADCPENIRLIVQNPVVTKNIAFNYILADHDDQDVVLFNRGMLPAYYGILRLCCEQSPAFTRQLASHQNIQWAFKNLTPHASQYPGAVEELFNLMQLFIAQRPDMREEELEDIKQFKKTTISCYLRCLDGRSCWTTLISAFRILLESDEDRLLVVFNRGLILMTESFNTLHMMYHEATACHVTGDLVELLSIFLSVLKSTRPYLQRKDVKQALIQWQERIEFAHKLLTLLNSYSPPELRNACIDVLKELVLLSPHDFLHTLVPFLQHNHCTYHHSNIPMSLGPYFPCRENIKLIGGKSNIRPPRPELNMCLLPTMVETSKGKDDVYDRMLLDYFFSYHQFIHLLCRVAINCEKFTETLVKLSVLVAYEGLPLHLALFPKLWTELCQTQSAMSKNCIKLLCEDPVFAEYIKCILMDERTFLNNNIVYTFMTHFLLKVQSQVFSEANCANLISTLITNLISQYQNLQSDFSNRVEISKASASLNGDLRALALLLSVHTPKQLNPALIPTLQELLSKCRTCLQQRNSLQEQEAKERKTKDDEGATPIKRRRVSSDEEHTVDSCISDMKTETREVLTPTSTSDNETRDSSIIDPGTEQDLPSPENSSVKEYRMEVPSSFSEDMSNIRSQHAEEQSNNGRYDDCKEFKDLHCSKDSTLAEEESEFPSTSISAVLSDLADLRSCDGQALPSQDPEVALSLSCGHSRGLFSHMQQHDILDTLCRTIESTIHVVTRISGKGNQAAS
Procedure, shortened: (§1)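 HEK293T lysate, 495 µg per sample in Tris/CHAPS/IGEPAL buffer with protease inhibitors, was treated in triplicate with fragment at 200 µM or vehicle for 3 h and then with Biotin-Ahx-Ub-VS at 0.5 µM final for 1 h. Labelled DUBs were NeutrAvidin-enriched, digested with LysC and trypsin, and run by diaPASEF LC-MS/MS. Spectronaut label-free quantities were global-median-normalised, and values are average log2 fragment/vehicle ratios by unpaired t-test on proteins with ≥2 unique peptides.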

USP36 = target: T1, USP36 (UniProt Q9P275)
T1 sequence (whole entry): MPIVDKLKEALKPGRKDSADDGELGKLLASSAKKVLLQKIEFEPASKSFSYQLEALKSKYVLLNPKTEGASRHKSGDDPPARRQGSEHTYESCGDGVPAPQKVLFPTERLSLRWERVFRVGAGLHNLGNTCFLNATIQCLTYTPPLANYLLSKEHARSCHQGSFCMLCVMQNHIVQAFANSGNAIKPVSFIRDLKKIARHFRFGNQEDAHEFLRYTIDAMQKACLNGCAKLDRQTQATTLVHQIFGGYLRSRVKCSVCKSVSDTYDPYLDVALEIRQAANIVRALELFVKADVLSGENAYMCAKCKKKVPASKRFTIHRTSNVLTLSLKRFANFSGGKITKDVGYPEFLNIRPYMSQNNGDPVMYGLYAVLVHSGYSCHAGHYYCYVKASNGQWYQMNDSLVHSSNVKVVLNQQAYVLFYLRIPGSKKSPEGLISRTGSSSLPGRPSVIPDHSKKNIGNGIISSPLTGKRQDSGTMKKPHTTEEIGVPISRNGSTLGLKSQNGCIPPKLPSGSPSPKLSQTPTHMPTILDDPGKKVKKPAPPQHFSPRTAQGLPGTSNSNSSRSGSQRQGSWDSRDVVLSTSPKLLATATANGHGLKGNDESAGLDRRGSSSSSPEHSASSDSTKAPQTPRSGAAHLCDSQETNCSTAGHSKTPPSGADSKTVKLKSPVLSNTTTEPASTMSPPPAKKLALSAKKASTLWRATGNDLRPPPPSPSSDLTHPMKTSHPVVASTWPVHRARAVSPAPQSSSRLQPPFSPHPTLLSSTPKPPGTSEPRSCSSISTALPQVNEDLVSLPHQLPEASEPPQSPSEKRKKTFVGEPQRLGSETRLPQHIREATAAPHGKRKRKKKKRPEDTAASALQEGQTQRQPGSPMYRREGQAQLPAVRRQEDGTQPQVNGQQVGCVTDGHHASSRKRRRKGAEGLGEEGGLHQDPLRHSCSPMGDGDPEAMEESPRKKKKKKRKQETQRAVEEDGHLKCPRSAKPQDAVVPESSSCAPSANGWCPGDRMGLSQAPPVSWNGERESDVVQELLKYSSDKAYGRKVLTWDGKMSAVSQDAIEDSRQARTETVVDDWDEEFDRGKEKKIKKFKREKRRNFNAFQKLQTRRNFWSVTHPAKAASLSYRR
Procedure, shortened: as §1

USP38 = target: T2, USP38 (UniProt Q8NB14)
T2 sequence (whole entry): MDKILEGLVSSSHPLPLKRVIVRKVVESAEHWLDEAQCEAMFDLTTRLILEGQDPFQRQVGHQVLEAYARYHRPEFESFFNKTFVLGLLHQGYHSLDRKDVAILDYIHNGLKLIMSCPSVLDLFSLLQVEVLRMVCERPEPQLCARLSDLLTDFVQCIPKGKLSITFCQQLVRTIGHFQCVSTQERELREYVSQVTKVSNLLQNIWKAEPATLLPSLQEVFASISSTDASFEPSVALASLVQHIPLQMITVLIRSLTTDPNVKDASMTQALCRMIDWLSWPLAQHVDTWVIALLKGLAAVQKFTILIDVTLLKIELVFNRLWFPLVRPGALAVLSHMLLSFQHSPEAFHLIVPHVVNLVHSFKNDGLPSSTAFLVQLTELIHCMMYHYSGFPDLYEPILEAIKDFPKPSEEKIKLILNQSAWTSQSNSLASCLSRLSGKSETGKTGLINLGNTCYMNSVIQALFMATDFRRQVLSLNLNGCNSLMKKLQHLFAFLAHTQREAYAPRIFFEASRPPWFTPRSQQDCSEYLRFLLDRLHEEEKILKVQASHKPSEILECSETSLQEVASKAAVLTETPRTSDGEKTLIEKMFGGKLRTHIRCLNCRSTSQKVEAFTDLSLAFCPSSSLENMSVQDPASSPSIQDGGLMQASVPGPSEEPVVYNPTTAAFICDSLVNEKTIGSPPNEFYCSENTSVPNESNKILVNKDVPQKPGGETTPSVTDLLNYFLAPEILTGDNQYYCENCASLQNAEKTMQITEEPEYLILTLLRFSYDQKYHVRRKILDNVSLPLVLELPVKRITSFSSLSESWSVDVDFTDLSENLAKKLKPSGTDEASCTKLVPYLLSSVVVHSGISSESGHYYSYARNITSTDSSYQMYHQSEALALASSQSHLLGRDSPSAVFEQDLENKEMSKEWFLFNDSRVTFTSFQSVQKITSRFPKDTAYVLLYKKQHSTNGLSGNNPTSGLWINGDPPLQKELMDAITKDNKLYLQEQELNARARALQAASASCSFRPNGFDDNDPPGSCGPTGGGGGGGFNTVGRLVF
Procedure, shortened: as §1

USP39 = target: T3, USP39 (UniProt Q53GS9)
T3 sequence (whole entry): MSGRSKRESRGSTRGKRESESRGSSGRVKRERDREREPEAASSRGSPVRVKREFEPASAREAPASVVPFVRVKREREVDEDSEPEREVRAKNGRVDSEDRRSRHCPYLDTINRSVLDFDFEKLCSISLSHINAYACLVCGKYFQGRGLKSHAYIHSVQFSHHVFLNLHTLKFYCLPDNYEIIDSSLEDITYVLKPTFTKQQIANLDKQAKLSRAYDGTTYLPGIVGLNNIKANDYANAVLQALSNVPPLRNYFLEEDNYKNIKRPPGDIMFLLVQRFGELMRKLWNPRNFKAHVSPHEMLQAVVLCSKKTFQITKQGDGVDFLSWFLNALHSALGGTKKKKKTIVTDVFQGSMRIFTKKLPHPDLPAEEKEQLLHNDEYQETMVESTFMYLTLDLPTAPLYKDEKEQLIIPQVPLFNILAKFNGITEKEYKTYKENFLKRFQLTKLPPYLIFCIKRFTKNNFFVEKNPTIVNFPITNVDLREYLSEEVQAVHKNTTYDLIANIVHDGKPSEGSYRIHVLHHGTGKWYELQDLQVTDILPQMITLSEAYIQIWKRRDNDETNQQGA
Procedure, shortened: as §1

USP4 = target: T4, USP4 (UniProt Q13107)
T4 sequence (whole entry): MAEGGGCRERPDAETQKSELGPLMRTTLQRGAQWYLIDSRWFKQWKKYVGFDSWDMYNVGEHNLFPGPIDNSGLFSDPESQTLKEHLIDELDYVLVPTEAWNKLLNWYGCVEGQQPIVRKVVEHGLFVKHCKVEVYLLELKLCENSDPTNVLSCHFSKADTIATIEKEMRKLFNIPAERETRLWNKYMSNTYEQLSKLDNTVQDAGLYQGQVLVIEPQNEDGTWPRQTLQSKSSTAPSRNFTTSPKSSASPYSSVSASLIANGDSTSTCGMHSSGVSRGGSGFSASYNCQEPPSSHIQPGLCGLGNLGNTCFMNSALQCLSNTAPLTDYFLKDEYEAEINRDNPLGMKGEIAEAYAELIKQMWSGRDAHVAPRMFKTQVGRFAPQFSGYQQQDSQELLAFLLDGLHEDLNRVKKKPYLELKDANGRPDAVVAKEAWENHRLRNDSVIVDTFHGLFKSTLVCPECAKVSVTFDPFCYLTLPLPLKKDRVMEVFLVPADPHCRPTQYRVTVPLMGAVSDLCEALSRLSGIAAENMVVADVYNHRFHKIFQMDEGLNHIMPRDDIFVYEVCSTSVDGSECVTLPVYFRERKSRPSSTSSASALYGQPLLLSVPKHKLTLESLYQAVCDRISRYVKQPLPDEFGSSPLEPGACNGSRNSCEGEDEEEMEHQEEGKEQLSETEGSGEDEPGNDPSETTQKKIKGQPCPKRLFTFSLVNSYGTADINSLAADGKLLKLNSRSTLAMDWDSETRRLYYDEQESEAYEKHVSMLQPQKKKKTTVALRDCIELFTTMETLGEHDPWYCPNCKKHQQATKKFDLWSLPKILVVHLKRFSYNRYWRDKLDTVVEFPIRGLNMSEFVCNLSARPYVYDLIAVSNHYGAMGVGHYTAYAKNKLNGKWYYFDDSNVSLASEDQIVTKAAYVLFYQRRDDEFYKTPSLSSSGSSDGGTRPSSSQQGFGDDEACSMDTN
Procedure, shortened: as §1

Measured: log2 ratio of Biotin-Ahx-Ub-VS probe labelling

O=C(CCl)NCC1(c2ccccc2)CC1
inactive: USP34 -0.227 | USP36 -0.0695 | USP38 0.127 | USP39 -0.168 | USP4 -0.0752
